Source: ChEMBL document CHEMBL1201862, “PubChem BioAssay data set” (2004)

Assay: M. tuberculosis growth inhibition, dose response, 7H9 media, purified and synthesized compounds, set 6 (AID 504897); call rule not given here
Assay type: functional

Question: Which IC90 does the source give for `COC(=O)c1ccc(CNc2c(N3CCCC3)c(=O)c2=O)cc1` here?
Answer: Its IC90 is > 100 µM (active).

Question: Which IC90 does the source give for `NC(=O)c1cnccn1` here?
Answer: Its IC90 is > 100 µM (active).

Question: Which IC90 does the source give for `CCCc1cc(C(N)=S)ccn1` here?
Answer: Its IC90 is > 100 µM (active).

Question: For `O=C(CSc1ccccn1)NC1CCCCC1`, which IC90 is on record?
Answer: The IC90 was > 100 µM (active).

Question: For `Cc1[nH]c2ccccc2c1C(=O)COC(=O)c1ccc([N+](=O)[O-])s1`, which IC90 is on record?
Answer: The IC90 was > 67.8 µM (active).
